Data: ChEMBL document CHEMBL3988442, “University of Dundee, Small-Polar-MMV Screening Library” (2021)

What was measured:
[1] = target: T1, Aspartate--tRNA(Asp/Asn) ligase (Mycobacterium tuberculosis (strain ATCC 25618 / H37Rv)) (UniProt P9WFW3); experiment: Assay for Asp RNA synthetase-1 from Mycobacterium tuberculosis; assay type: functional; parameters: scale not given: direction of the effect not stated beside the values; settings: 30 µM; further: in the data most compounds retested in dose-response had high values
T1 sequence (whole entry): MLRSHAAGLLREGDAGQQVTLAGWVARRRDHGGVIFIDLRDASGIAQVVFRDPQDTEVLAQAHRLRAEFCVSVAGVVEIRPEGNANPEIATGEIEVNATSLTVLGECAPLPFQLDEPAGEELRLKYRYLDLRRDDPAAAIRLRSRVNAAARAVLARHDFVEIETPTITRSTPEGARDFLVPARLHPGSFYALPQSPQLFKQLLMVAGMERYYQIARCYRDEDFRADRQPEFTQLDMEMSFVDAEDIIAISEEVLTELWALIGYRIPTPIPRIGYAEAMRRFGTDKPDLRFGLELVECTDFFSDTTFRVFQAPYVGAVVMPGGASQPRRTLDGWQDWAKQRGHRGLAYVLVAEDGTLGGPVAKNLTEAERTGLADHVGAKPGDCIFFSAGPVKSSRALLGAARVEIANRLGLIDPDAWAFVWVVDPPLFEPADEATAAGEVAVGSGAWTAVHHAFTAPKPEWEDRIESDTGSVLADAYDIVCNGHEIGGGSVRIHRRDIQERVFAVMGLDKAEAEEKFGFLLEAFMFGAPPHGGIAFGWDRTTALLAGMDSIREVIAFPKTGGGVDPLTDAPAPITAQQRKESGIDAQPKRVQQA

[2] = target: Shiga toxin 2 (Escherichia coli O157:H7) (UniProt P09385+P09386); experiment: E. coli 0.157:H7 Shiga Toxin SOP - stx2 screening assay; assay type: functional; parameters: scale not given: direction of the effect not stated beside the values; settings: 30 µM

SMILES	Percent Effect [1] [%]	Percent Effect [2] [%]
Cc1nn(-c2ccccc2)cc1C(=O)N1CCCN2CCCC2C1 (stereo not drawn)	-6.57	-22
CS(=O)(=O)NCC1CCCCN1C(=O)Nc1cccnc1N1CCCC1 (stereo not drawn)	-2.73	4.39
CC(C)CC1SCC(=O)Nc2c1cnn2C(C)C (stereo not drawn)	3.17	-18.7
Cc1ccc(NC(=O)C2CSCN2C(=O)c2cc[nH]n2)c(C)c1 (stereo not drawn)	-3.15	12
